This is a sample that favours compounds with a hit; in the whole collection about 10% have one here.
ALDH1A1 block – qHTS Assay for Inhibitors of Aldehyde Dehydrogenase 1 (ALDH1A1); Potency, µM (top dose mostly 75.3 µM), inactives show at the top dose activity, negative = inhibition, actives largely listed as inhibitors; Aldehyde dehydrogenase 1A1 (Homo sapiens), P00352; Purified ALDH1A1, NADH fluorescence, propionaldehyde substrate; actives 7.3% (n = 220,000);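 further: potency means the concentration at half of the fitted maximal effect; plate controls were no enzyme wells and a reference inhibitor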
Target sequence (P00352 whole entry, looked up): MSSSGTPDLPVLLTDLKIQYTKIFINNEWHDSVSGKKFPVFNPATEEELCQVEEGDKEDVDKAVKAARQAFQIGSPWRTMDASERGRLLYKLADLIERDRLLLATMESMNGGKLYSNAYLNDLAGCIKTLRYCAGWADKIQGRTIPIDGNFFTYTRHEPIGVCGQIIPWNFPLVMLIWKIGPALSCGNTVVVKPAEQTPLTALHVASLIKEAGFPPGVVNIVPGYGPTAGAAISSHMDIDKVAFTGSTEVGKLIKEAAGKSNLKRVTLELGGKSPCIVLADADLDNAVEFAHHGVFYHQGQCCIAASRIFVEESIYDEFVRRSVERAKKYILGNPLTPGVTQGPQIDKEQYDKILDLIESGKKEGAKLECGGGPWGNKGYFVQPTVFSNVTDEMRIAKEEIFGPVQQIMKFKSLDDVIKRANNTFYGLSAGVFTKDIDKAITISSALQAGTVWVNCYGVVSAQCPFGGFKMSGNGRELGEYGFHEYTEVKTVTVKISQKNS
Lamin A splicing – qHTS Assay for Modulators of Lamin A Splicing. HeLa LMNA splicing GFP/RFP minigene ratio, 48 h. Potency, µM (doses to about 46.1 µM), without a hit: top-dose ratio change, negative = inhibition, actives largely listed as inhibitors. actives 0.01% (n = 200,000). AID 1487, 2009; active means well fitted inhibition curve with a large enough effect in the signal ratio, with a control signal flat, not every such curve was filed as active; inconclusive means small, poorly fitted or top-dose-only effect, or effect the other way, or a change in a side signal; the % refers to the signal ratio; further: potency means the concentration at half of the fitted maximal effect
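Read-out is the ratio of GFP to DsRed2 object intensity, acquired by 488 nm laser-scanning cytometry on HeLa lamin A-EGFP minigene reporter cells. Compound incubation 48 hrs at 37 °C in Opti-MEM with 2% FBS; DMSO 0.5% final.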
12-hLO inh – qHTS Assay for Inhibitors of 12-hLO (12-human lipoxygenase); Polyunsaturated fatty acid lipoxygenase ALOX12 (Homo sapiens), P18054; purified 12-hLO, xylenol orange hydroperoxide absorbance; Potency, µM (titrated, usually from 57.1 µM), for inactives: at the top dose activity change, negative = inhibition, usual class: inhibitors; actives 0.12% (n = 150,000); AID 1452, 2008; active means well fitted inhibition curve with a large enough effect; inconclusive means small, poorly fitted or top-dose-only effect; further: potency means the concentration at half of the fitted maximal effect; nearly all actives have a fitted effect of over 55% in size
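Hydroperoxide formation by human 12-lipoxygenase from 40 uM arachidonic acid was followed colorimetrically via ferric-xylenol orange complex, using the 573/405 nm absorbance ratio. Enzyme concentration was 150 nM, with 30 min reaction at room temperature.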
PNC inhibitor – High Content Assay for Compounds that inhibit the Assembly of the Perinucleolar Compartment. PC3M PTB-GFP, PNC prevalence imaging, 16 h; hits give low values. activity change (PNC), negative = inhibition, % at 10 µM. actives 3.1% (n = 140,000);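 active means readout at or below -70, meaning at least 70% loss of cells showing the perinucleolar compartment, a nuclear body marking cancer cells; inconclusive means readout between -30 and a set limit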;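 further: plate controls were DMSO wells for no effect and camptothecin positive control wells for full effect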
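Compounds are pinned in duplicate onto adhered PC3M cells stably expressing GFP-tagged PTB and incubated 16 h at 37 C. Cells are then fixed, nuclei stained with Hoechst, and PNC-positive cells counted.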
HPGD inh – qHTS Assay for Inhibitors of HPGD (15-Hydroxyprostaglandin Dehydrogenase); Potency, µM, without a hit: at the highest dose activity change, negative = inhibition, actives largely listed as inhibitors; purified HPGD, NADH fluorescence kinetic, PGE2 substrate; actives 4.3% (n = 150,000); AID 894, 2007; 15-hydroxyprostaglandin dehydrogenase [NAD(+)] (Homo sapiens), P15428; further: potency means the concentration at half of the fitted maximal effect
Target sequence (P15428 whole entry, looked up): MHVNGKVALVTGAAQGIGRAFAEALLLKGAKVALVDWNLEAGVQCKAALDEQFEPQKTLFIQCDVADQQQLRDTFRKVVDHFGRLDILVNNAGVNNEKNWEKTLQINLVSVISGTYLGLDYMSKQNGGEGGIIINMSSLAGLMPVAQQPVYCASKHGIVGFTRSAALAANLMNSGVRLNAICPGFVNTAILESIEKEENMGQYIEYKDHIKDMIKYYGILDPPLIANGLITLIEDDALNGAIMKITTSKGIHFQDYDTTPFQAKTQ
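NADH formation kinetics: reaction with 30 uM PGE2 and 1 mM NAD+ (final), 20 nM enzyme, Tris-HCl pH 8 with Tween 20, after 15 min compound preincubation at room temperature. Fluorescence change, last versus first of five reads.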
An asterisk follows results filed as active; ? = inconclusive; / = no result given; [ ] = another dose, or the depositor's remark. Unless noted, the call rests on the fitted dose curve; in most records, active means well fitted inhibition curve with a large enough effect (not every such curve was filed as active); inconclusive means small, poorly fitted or top-dose-only effect, or another doubt; inactive means no such curve, though single readings can be large or run the other way. Unless noted, on the % scale 0 is the no-effect control and ±100 the full control effect.

SMILES	ALDH1A1 block	Lamin A splicing	12-hLO inh	PNC inhibitor	HPGD inh
COC(=O)C(Cc1c[nH]c2ccccc12)NC(C)=O (stereo not drawn)	10.7%	-16.8%	-0.4%	-24.5	-0.7%
Cc1c(Br)c([N+](=O)[O-])nn1CC(=O)Nc1ccc(Cc2ccncc2)cc1	?	?	0.3%	-93.1*	-18.2%
Cc1ccc(OCC(=O)c2cc(C)n(CC(F)(F)F)c2C)c([N+](=O)[O-])n1	20µM*	?	/	/	/
O=C(CSC1=NC2(CCCCC2)N=C1c1ccccc1)Nc1ccc2c(c1)OCCO2	37.1%	?	-2.6%	-23.3	-13.2%
COc1ccc(/C=C2/C(=O)N(Cc3ccccc3)N=C2C)cc1	?	0.8%	-5.6%	-4.0	-29.4%
Cc1nc(NC(=O)COC(=O)C(NC(=O)c2ccco2)C(C)C)c(Cl)cc1Cl (stereo not drawn)	25.1µM*	11.7%	-10.6%	-5.7	-10.7%
COc1ccc(-n2c(/C=C/c3ccccc3F)nc3cc(OC)c(OC)cc3c2=O)cc1Cl	/	-4.8%[46 µM]	/	/	/
Cc1ccc(S(=O)(=O)N2CCCc3cc(NC(=O)c4ccc(C(C)(C)C)cc4)ccc32)cc1	/	12.8%[46 µM]	/	/	/
CCOC(=O)c1cc(-c2cccs2)nn1CCC#N	14.1µM*	8.9%	-3.6%	?	-14.1%
O=C(NC1CCCCC1)C(c1ccc2ncccc2c1)N(Cc1ccc2c(c1)OCO2)C(=O)c1cccs1 (stereo not drawn)	5.01µM*	-9.2%	2.2%	2.6	-14.1%
CC(C)CCN1C(=O)c2ccc(C(=O)NCc3ccco3)cc2C1=O	11.2µM*	4.6%	2.4%	?	-16.0%
COc1ccc(CN=CC2=C(O)CC(C)(C)CC2=O)cc1	-5.1%	-1.7%	3.9%	28.5	-10.6%
COC(=O)CC(=O)Cc1nc(N)nc(Nc2ccc(C)c(C)c2)n1	1.4%	-4.2%	3.5%	-100.0*	-12.1%
O=C1CC(N2CCN(c3ccccc3Cl)CC2)C(=O)N1c1ccc(F)cc1 (stereo not drawn)	-5.6%	5.5%	-5.5%	?	-4.7%
COc1cc(C2Nc3c(F)cccc3C3C=CCC32)cc(Br)c1OC (stereo not drawn)	25.1µM*	38.9%[46 µM]	/	/	/
CCn1c(=O)c(=O)n(CC)c2cc(S(=O)(=O)Nc3cccc(OC)c3)ccc21	12.6µM*	15.2%	3.1%	-13.4	-20.5%
CN1CCN(S(=O)(=O)c2ccc(NC(=O)COc3ccccc3Cl)cc2)CC1	3.16µM*	/	/	/	/
CCC(=O)N(Cc1ccco1)c1nc(C(=O)Nc2ccc(Cl)cc2)c(C)s1	22.4µM*	?	-2.0%	29.1	?
N#Cc1c(-c2ccccc2)nc(SCC(=O)Nc2ccccc2F)[nH]c1=O	?	-11.3%	1.1%	47.7	15.8µM*
O=C(CSCc1ccc(Cl)cc1)Nc1ccccc1O	-2.1%	-14.4%[46 µM]	/	/	/
CC(=O)N1CCc2cc(S(=O)(=O)NCCC(=O)N3CCN(c4ccccn4)CC3)ccc21	2.2%	-16.9%	0.8%	12.0	-9.3%
COc1cc(NC(=O)c2cc3c(=O)n(Cc4ccco4)ccc3nc2C)cc(OC)c1OC	/	-6.0%[46 µM]	/	/	/
COC(=O)c1ccc(NC2CC(=O)N(c3ccccc3C)C2=O)cc1 (stereo not drawn)	12.6µM*	-10.8%	4.7%	17.8	-17.4%
CCOC(=O)c1sc(=S)n(-c2ccc(C)cc2)c1N	14.1µM*	/	/	/	/
CSc1nc(C)cc(Nc2c(C)cc(C)cc2C)n1	/	5.0%[46 µM]	/	/	/
SMILES	ALDH1A1 block	Lamin A splicing	12-hLO inh	PNC inhibitor	HPGD inh
COC(=O)c1ccc(NC(=O)C2CCCO2)cc1 (stereo not drawn)	-1.0%	12.0%	-5.1%	-10.9	?
COCC(=O)Oc1c(Sc2ccccc2[N+](=O)[O-])c(C)nn1C(C)(C)C	8.91µM*	3.9%[9.22 µM]	/	/	/
CCCc1nc(N2CCOCC2)c2sc(=S)n(-c3ccccc3)c2n1	10µM*	-3.4%	1.9%	-2.2	-4.2%
NC(N)=NC[C@H](N)C(=O)O	2.9%[13.5 µM]	/	3.5%[11.4 µM]	/	-9.3%
Cc1cccc(C(=O)NC(=S)NNC(=O)Cc2ccccc2)c1	?	?	-3.5%	?	-17.5%
O=C(CN1C(=O)CC(c2ccccc2)=Nc2ccccc21)Nc1ccc(Br)cc1	/	0.4%[46 µM]	/	/	/
Cc1ccc(NC(=O)CSc2nnc(CN3CCOCC3)n2-c2ccccc2)cc1	3.16µM*	-6.7%	2.7%	?	-6.1%
Cc1ccc(S(=O)(=O)NCCCCCC(=O)Nc2c(C)n(C)n(-c3ccccc3)c2=O)cc1	12.6µM*	3.0%[46 µM]	/	/	/
O=C(c1ccccc1)N1CCN(S(=O)(=O)N2CCCCC2)CC1	-1.5%	-16.3%	-5.3%	?	-4.3%
O=C(Nc1ccccc1)C1CCCN(S(=O)(=O)c2ccc(-n3cnnn3)cc2)C1 (stereo not drawn)	?	7.7%	3.9%	-21.5	-8.9%
CC(C)OC(=O)Cn1nnc2c(cnn2-c2ccccc2)c1=O	-4.4%	?	-1.9%	-100.0*	-14.2%
S=C1NC(c2cccs2)=CC(c2ccc(Br)cc2)N1 (stereo not drawn)	0.398µM*	?	?	63.1	31.6µM*
C/C(=N\Nc1ccccc1)c1c(O)cc(C)oc1=O	14.1µM*	?	/	/	/
CC(=O)Nc1ccc(S(=O)(=O)Nc2cc([N+](=O)[O-])ccc2C)cc1	-5.0%	-9.8%[46 µM]	/	/	/
CCN(CC)c1ccc(C(=O)N/N=C(\C)c2ccc(O)cc2)cc1	25.1µM*	?	3.0%	10.5	-22.0%
CO[C@@H]1COC(=O)[C@H](COCc2ccccc2)NC(=O)C/C=C\[C@@H](C)[C@H](OC)COC(=O)[C@@H](C)NC(=O)C/C=C\[C@H]1C	2.7%[13.5 µM]	/	/	/	/
O=C(c1ccc(Br)o1)N1CCN(C/C=C/c2ccccc2)CC1	0.9%	?	-15.8%	17.9	-0.7%
O=C(c1cn(-c2ccccc2)nc1-c1ccncc1)N1CCCCC1	?	-7.6%	-3.7%	40.3	-19.5%
O=C(NC(c1ccccc1)c1ccccc1)c1ccc(=O)[nH]n1	4.47µM*	11.2%[46 µM]	/	/	/
COc1ccccc1N1CCN(C(=O)CSc2nc3ccccc3nc2Cc2ccccc2)CC1	/	-11.4%[46 µM]	/	/	/
CCOc1cccc2sc(N(Cc3cccnc3)C(=O)c3ccc(C#N)cc3)nc12	/	-0.8%[46 µM]	/	/	/
COc1ccc(CN(Cc2cc3cc4c(cc3[nH]c2=O)OCO4)C(=O)NC2CCCCC2)cc1	?	?	-3.7%	-97.0*	?
CC1CCCCN1S(=O)(=O)c1ccc(N(C(=O)c2cnccn2)C(C(=O)NC2CCCC2)c2cccs2)cc1 (stereo not drawn)	3.98µM*	-7.9%	-1.0%	?	-6.5%
CC(=O)CSc1nsc(SCC(C)=O)c1C#N	28.2µM*	-6.6%	-9.0%	152.7	?
O=C(NCCN1CCCCC1)c1ccc2c(c1)OCCO2	-9.6%	0.0%	2.8%	29.1	8.91µM*
Cc1ccc(S(=O)(=O)N2CCOCC2)cc1NC(=O)CSc1n[nH]c(N)n1	0.4%	9.6%[46 µM]	/	/	/

Compound activity as filed in PubChem BioAssay.
